Measurements: PubChem BioAssay (Tox21)
Several values for one entry are separate records, joined by “and”; a condition that tells them apart may be missing. Identical values can stand only once. Inconclusive results are not listed. Entries that show only a call come without a potency. The source holds several records for some structures; these can differ, active in one and inactive in another. Activity calls are given as the source filed them. Calls come from the whole dose curve.

Each molecule was assayed against Acetylcholinesterase (Homo sapiens) (UniProt P22303) (assay: Acetylcholinesterase (AChE) small molecule antagonists: colormetric cell-based qHTS assay (AID 1347395; note: nearly all actives have a fitted effect of over 30% in size)). Conditions: SH-SY5Y cells AChE activity, colorimetric (Ellman); series mostly up to 115 µM.
Text: National Center for Advancing Translational Sciences [NCATS]
Division of Preclinical Innovation [DPI]
U.S. Environmental Protection Agency [EPA]
National Institutes of Environmental Health Sciences [NIEHS]
National Toxicology Program [NTP]
U.S. Food and Drug Administration [FDA]
Acetylcholinesterase (AChE) is the primary cholinesterase in the body that hydrolyzes a key neurotransmitter, acetylcholine. Inhibition of AChE activity can lead to neurotoxicity. The known inhibitors include organophosphorous pesticides (OP), chemical warfare agents, drugs, and various phytochemicals.
A homogenous cell-based assay using the Amplite Colormetric acetylcholinesterase assay kit (AAT Bioquest, Sunnyvale, CA) was used to evaluate the chemicals in the Tox21 10K library that inhibit AChE activity. The assay uses 5, 5-dithiobis-(2-nitrobenzoic acid) (DTNB) to quantify the thiocholine produced from the hydrolysis of acetylthiocholine by AChE from the SH-SY5Y cells.
Tox21 Assay Protocol Summary:
For the cell-based AChE assay, 2,000 SH-SY5Y cells in 4 uL/well were dispensed into black, clear-bottom 1536-well plates using a Multidrop Combi dispenser (Thermo Scientific, MA). The assay plates were incubated overnight at 37 C to allow cells to attach to the wells, followed by the transfer of 23 nL of compound or DMSO (vehicle control) by a Pintool Station (Wako Automation, CA). The plates were incubated for 30 min at 37 C and 5% CO2, followed by the addition of 4 uL of detection cocktail solution (DTNB, acetylthiocholine) into each well using a Flying Reagent Dispenser (Beckman Coulter, CA) and then 90 min incubation at 37 C.
Potency is the fitted concentration of half-maximal effect.

Acetylcholinesterase (Homo sapiens), sequence (P22303 whole entry, looked up): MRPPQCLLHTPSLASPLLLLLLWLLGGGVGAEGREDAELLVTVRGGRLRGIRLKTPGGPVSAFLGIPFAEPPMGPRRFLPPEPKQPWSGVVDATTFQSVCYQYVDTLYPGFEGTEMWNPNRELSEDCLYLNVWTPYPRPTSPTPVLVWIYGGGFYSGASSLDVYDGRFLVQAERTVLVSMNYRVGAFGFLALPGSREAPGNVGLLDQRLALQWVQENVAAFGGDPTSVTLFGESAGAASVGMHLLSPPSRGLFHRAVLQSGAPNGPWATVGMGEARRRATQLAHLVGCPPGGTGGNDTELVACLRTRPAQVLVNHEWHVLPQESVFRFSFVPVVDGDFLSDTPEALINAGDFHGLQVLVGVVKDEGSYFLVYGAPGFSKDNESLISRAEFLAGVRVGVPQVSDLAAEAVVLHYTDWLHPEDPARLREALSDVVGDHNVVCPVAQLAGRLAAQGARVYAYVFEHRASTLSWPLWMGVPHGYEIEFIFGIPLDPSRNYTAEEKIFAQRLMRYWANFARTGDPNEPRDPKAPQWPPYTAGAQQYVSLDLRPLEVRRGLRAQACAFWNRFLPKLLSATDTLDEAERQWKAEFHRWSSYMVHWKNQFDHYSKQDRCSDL

Structure (SMILES) | Potency
CNC | inactive
O=C(O)C(Cl)Cl | inactive
OCCOc1ccccc1 | inactive
Cc1cc(Cl)ccc1OCC(=O)O | inactive
CCCCCCCCCCCCCC[P+](CCCCCC)(CCCCCC)CCCCCC | 71.3 µM (active) and 80.3 µM (active) and inactive
COCC(=O)N(c1c(C)cccc1C)C(C)C(=O)OC (stereo not drawn) | inactive
Cc1cc(-c2ccc(N)c(C)c2)ccc1N | inactive
O=P1(N(CCCl)CCCl)NCCCO1 (stereo not drawn) | inactive
CCCCCCCCCCCCCCCCn1cc[n+](C)c1 | inactive
Oc1ccccc1-c1ccccc1 | inactive
CCNc1nc(Cl)nc(NCC)n1 | 31.9 µM (active) and inactive
Nc1ccc(-c2ccc(N)c(Cl)c2)cc1Cl | inactive
Nc1ccc(-c2ccc(N)cc2)cc1 | inactive
CCCn1cc[n+](C)c1 | inactive
CCC[N+]1(C)CCCCC1 | inactive
O=C(O)c1nc(Cl)ccc1Cl | inactive
O=C(O)COc1ccc(Cl)cc1Cl | inactive
C1CCC(NC2CCCCC2)CC1 | inactive
C=CCOC(Cn1ccnc1)c1ccc(Cl)cc1Cl (stereo not drawn) | inactive

Structure (SMILES) | Potency
C[C@]12CCC(=O)C=C1CC[C@@H]1[C@@H]2CC[C@]2(C)C(=O)CC[C@@H]12 | inactive
O=c1nc(O)n(Cl)c(=O)n1Cl | inactive
CCC(=O)C(CC(C)N(C)C)(c1ccccc1)c1ccccc1 (stereo not drawn) | inactive
CCCCCCCCCCn1cc[n+](C)c1 | 39.8 µM (active) [middle of 6 runs]
CC[n+]1ccccc1 | inactive
Nc1ccc(Cl)cc1 | inactive
CCn1cc[n+](C)c1C | inactive
O=[N+]([O-])c1ccccc1O | inactive
CC(Cl)(Cl)C(=O)O | inactive
CCCCCCCCCCCC(=O)O | inactive
CCCC[N+]1(C)CCCCC1 | inactive
CCCCCCCCCCCCOS(=O)(=O)O | inactive
CCOP(=S)(OCC)Oc1ccc2c(C)c(Cl)c(=O)oc2c1 | 22.7 µM (active) and 12.6 µM (active) and inactive
CC[N+]1(C)CCCC1 | inactive and 22.4 µM (active)
O=c1[nH]c(=O)n(Cl)c(=O)n1Cl | inactive
O=C(O)C(Cl)(Cl)Cl | inactive
O=C(O)CCl | inactive
CC(=O)[O][Hg][c]1ccccc1 | inactive
C[N+](C)(C)Cc1ccccc1 | inactive
